This passage reports AC50 and outcome results from PubChem BioAssay (EPA / NIEHS).

Results filed as inconclusive are left out. The source made the active and inactive calls. The calls were made as follows, unless noted: active = hit-call score of the fitted dose curve at least 0.9, where 1 is the maximum; inconclusive = response in the unintended direction; inactive = score below 0.9.

Assay [1] in a line: CCTE_Padilla_ZF_144hpf_TERATOSCORE: (Legacy) CCTE's 144 Hour Post-fertilization zebrafish Assay Teratoscore, Padilla Lab (AID 2283679; active = hit-call score of the fitted dose curve at least 0.9, where 1 is the maximum; inactive = score below 0.9;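 as to AC50: zebrafish embryos with chorions exposed by immersion from 6-8 hpf to 5 dpf with daily renewal; teratogenicity score from eye scoring of death hatching and malformations at 144 hpf; higher score means more developmental defects relative to DMSO baseline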). The method, boiled down: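 Larvae scored by eye at 144 hpf for death, hatching and malformations after a day in clean Hanks'. Before that, daily-renewed exposure at 80 uM (0.4% DMSO, 26C) from roughly 6-8 hpf through 5 dpf, 4 embryos per chemical.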

Assay [2] in a line: STM_H9_OrnithineISnorm_perc: Stemina devTOX quickPredict H9 human embryonic stem cell (hESC)-based Assay for Ornithine (ORN) Metabolite Biomarker, Normalized (AID 2283712; active = hit-call score of the fitted dose curve at least 0.9, where 1 is the maximum; inactive = score below 0.9;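 also: ornithine released into spent medium during last day measured by mass spectrometry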). A digest of the protocol: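 Cells: undifferentiated H9 hESC. Dosing: 72 h, media replaced every 24 h. Sample: final 24-h conditioned media, 40% acetonitrile. Read: UPLC-HRMS ornithine area vs 13C standard, % DMSO control.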

A short description of assay [3]: STM_H9_CystineISnorm_perc: Stemina devTOX quickPredict H9 human embryonic stem cell (hESC)-based Assay for Cystine (CYSS) Metabolite Biomarker, Normalized (AID 2283713; active = hit-call score of the fitted dose curve at least 0.9, where 1 is the maximum; inactive = score below 0.9). A digest of the protocol:
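Secreted cystine was measured by UPLC-HRMS in H9 hESC medium after 72h compound exposure with 24-hourly replenishment. Values are standard-normalized areas relative to 0.1% DMSO.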

Assay [4] can be described thus: STM_H9_OrnCyssISnorm_ratio: Stemina devTOX quickPredict H9 human embryonic stem cell (hESC)-based Assay for Ornithine (ORN):Cystine (CYSS) Ratio (AID 2283714). A digest of the protocol: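 Undifferentiated H9 hESCs exposed 72 h, media and compound replaced every 24 h; final 24-h conditioned media deproteinized and analysed by UPLC-HRMS against C13 spike-ins. Value is the internal-standard-normalized ORN/CYSS ratio versus 0.1% DMSO.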

A short description of assay [5]: Tanguay_ZF_120hpf_ActivityScore_legacy: (Legacy) Oregon State University Tanguay Lab 120 Hour Post-fertilization zebrafish Assay Score for Activity (AID 2283742).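 As to AC50: dechorionated Tropical 5D wild-type zebrafish embryos held singly per well; static exposure from 6 hpf until 120 hpf at 28 °C.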 A digest of the protocol:
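Dechorionated Tropical 5D embryos, one per well from 6 hpf, statically exposed to 120 hpf at 28 °C in 0.64% DMSO. Mortality and malformations scored binary by brightfield microscopy; activity score combines 18 endpoints, fitted positively versus DMSO.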

The nature of assay [6]: ArunA_CellTiter_hNC: Viability Assessment in the ArunA Biomedical's Oris Neural Crest (hNC) Cell Migration Assay (AID 2283752). The method, boiled down:
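Viability of embryonic neural crest stem cells from the H9 line is scored 72 h after dosing, with DMSO as negative control and baseline. A drop in CellTiter Aqueous One signal indicates cytotoxicity.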

Assay [7] in a line: ArunA_CellTiter_hNP: Viability Assessment in the ArunA Biomedical's Oris Neural Crest (hNC) Cell Migration Assay (AID 2283753). A digest of the protocol: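 H9-derived hNP1 neuroprogenitors, 60,000/well on Matrigel, cultured 16 h, then 72 h chemical exposure in test medium. Cell titer via CellTiter Aqueous One; positive-direction fit vs DMSO.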
Assay [8] is described as follows: ArunA_Migration_hNP: ArunA Biomedical's Oris Neuroprogenitor (hNP) Cell Migration Assay (AID 2283754). The method, boiled down:
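Human H9-derived hNP1 neuroprogenitors on Matrigel with LIF/bFGF, plated around seeding stoppers for 16 h at 37C; stoppers removed at start of 72 h chemical exposure. Calcein-AM staining, fluorescence 494/517 nm in detection zone; loss-of-signal vs DMSO; cytochalasin D control.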

Assay [9] is described as follows: ArunA_Migration_hNC: ArunA Biomedical's Oris Neural Crest (hNC) Cell Migration Assay (AID 2283755). The method, boiled down: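 Human H9-derived neural crest stem cells, 60,000/well on Matrigel, 16 h at 37C, then 72 h chemical exposure after seeding-stopper removal. Migration into detection zone read as calcein-AM fluorescence (ex494/em517), relative to DMSO.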
A short description of assay [10]: ArunA_NOG_NucleusCount: ArunA Biomedical's Neurite Outgrowth (NOG) Assay for Nucleus Count (AID 2283756). A digest of the protocol:
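Human H9-derived differentiated neurons were exposed for 48 h right after seeding. Hoechst-stained nuclei gated by size and intensity were counted by automated high-content imaging as viable neurons. Loss of signal vs DMSO.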

Assay [11] in a line: ArunA_NOG_NeuriteLength: ArunA Biomedical's Neurite Outgrowth (NOG) Assay for Neurite Length (AID 2283757). The method, boiled down: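 Differentiated human H9-derived neurons were exposed for 48 h from seeding, then stained with Hoechst and βIII-tubulin. Automated high-content imaging gave total neurite length per valid neuron, counting processes >10 um. Loss of signal was scored versus DMSO.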

Assay [12] in a line: ArunA_NOG_NeuritesPerNeuron: ArunA Biomedical's Neurite Outgrowth (NOG) Assay for Neurites Per Neuron (AID 2283758). A digest of the protocol: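 Differentiated human H9-derived neurons exposed to chemicals for 48 h from seeding, then stained with Hoechst and βIII-tubulin/DyLight 488. Automated imaging counted neurites (processes >10 um) per valid neuron; loss of signal versus DMSO scored.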

The nature of assay [13]: ArunA_NOG_BranchPointsPerNeurite: ArunA Biomedical's Neurite Outgrowth (NOG) Assay for Branch Points Per Neurite (AID 2283759). The method, boiled down: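 Automated image analysis traced neurites (processes >10 um) from valid cell bodies after Hoechst and βIII-tubulin staining. hNN cells from H9 embryonic stem cells, 48 h exposure. Fitted bidirectionally against DMSO.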

In assay [14] the target is Luciferin 4-monooxygenase (Photinus pyralis) (UniProt P08659). Description: CCTE_Simmons_QuantiLum_inhib_2: CCTE's Firefly Luciferase Inhibition Assay, Simmons Lab (AID 2283767). A digest of the protocol: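 Counter-screen for nonspecific enzyme inhibition: purified firefly luciferase incubated 30 min at 37C with chemicals up to 87.5 uM final, then luminescence measured after luciferin/dATP injection; activity fitted against DMSO baseline.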
Chain of Luciferin 4-monooxygenase (Photinus pyralis) (P08659 whole entry, looked up): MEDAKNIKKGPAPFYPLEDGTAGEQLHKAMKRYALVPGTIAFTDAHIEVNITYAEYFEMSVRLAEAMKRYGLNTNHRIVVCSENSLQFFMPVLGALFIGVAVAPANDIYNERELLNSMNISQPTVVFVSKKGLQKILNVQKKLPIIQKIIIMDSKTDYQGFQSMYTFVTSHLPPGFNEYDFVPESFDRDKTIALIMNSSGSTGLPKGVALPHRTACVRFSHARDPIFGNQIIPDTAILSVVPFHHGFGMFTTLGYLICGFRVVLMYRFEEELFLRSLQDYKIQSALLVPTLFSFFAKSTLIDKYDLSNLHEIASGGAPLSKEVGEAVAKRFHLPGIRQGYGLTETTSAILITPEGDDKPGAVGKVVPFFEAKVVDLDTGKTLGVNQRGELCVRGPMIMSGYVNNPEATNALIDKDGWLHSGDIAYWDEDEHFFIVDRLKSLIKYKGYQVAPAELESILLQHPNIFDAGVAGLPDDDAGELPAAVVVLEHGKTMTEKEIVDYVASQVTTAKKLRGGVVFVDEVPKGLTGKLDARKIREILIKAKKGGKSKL

Assay [15] has as its system zebrafish Androgen Receptor (AR), gene 100005148. Description: ATG_zfAR_XSP1: Attagene TRANS-FACTORIAL Multi-Species (XSP1) HepG2 Assay for zebrafish Androgen Receptor (AR) (AID 2283771). The method, boiled down: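 HepG2 cells were transiently transfected with a zebrafish AR-GAL4 reporter system and partially stimulated with 3 nM 6-alpha-fluorotestosterone. Reporter mRNA was measured after 24 h dosing by RT-PCR with capillary electrophoresis, and gain-of-signal was fitted relative to DMSO.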

In assay [16] the target is zebrafish Estrogen Receptor (ESR1), esr1 (gene 259252) (UniProt P57717). Description: ATG_zfER1_XSP1: Attagene TRANS-FACTORIAL Multi-Species (XSP1) HepG2 Assay for zebrafish Estrogen Receptor (ESR1) (AID 2283772). The method, boiled down:
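HepG2 cells transiently transfected with a GAL4-UAS reporter and chimeric zebrafish ER-Gal4, dosed 24 h with 3 nM 6-alpha-fluorotestosterone present. Reporter mRNA measured by RT-PCR and capillary electrophoresis; gain of signal versus DMSO.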

In assay [17] the test system is zebrafish Estrogen Receptor (ESR2B), gene 317733. Description: ATG_zfER2b_XSP1: Attagene TRANS-FACTORIAL Multi-Species (XSP1) HepG2 Assay for zebrafish Estrogen Receptor (ESR2B) (AID 2283773). The method, boiled down: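 HepG2 cells transiently transfected with GAL4-UAS reporter units for chimeric zebrafish ER2b-Gal4, with 3 nM 6-alpha-fluorotestosterone present; reporter mRNA measured 24 h after dosing by RT-PCR and capillary electrophoresis, gain versus DMSO.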

Assay [18] has as its system frog Estrogen Receptor (ESR2), gene 100174814. Description: ATG_frER2_XSP1: Attagene TRANS-FACTORIAL Multi-Species (XSP1) HepG2 Assay for frog Estrogen Receptor (ESR2) (AID 2283774). The method, boiled down: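 HepG2 cells transiently transfected with GAL4-UAS reporter units expressing chimeric frog ER-Gal4; 3 nM 6-alpha-fluorotestosterone present. After 24 h dosing, reporter mRNA quantified by RT-PCR and capillary electrophoresis; gain-of-signal fitted relative to DMSO.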

Assay [19] in a line: CEETOX_H295R_MTT_cell_viability: Viability Assessment in the CeeTox HT-H295R MTT Assay (AID 2283718; active = hit-call score of the fitted dose curve at least 0.9, where 1 is the maximum; inactive = score below 0.9). The method, boiled down:
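Human H295R adrenal cells, prestimulated 48 h with 10 uM forskolin, were exposed 48 h to chemicals in 0.1% DMSO. Viability was measured in the same wells by MTT (0.5 mg/ml, 4 h, 37 C), absorbance 570/650 nm, as percent of controls.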

Chain of zebrafish Estrogen Receptor (ESR1), esr1 (gene 259252) (P57717 whole entry, looked up, the tested form may be a part): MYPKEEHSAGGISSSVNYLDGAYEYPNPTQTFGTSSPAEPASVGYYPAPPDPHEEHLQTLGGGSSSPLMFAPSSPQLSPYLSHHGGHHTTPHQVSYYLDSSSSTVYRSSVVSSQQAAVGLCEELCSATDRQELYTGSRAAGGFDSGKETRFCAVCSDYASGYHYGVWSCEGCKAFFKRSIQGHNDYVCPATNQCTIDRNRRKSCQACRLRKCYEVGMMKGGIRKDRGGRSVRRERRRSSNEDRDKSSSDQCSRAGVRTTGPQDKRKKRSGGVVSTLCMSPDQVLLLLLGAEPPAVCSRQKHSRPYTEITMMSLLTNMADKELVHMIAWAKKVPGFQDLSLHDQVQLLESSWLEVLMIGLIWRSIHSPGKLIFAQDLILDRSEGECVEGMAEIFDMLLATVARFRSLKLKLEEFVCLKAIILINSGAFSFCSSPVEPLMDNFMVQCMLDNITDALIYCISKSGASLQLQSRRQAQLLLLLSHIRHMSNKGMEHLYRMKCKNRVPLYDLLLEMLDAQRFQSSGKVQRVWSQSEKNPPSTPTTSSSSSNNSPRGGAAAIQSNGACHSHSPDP

Turning to `O=P(OC(CCl)CCl)(OC(CCl)CCl)OC(CCl)CCl`, the AC50 (commonly the concentration at which the activity in the assay is half-maximal) in assay [1] is 14.3 µM (active); in assay [5], 38.3 µM (active); in assay [9], 1.97 µM (active); in assay [17], 20.8 µM (active); in assay [18] it was 26 µM (active). Besides, the result in assay [2], in assay [3], in [4], in assay [6], in assay [7] and in assay [8] was inactive. Also, the compound was called inactive in assay [10], in assay [11], in assay [12], in [13], in [14] and in assay [15]. In addition, the call in assay [16] was inactive.
Consider `CC(=O)OCCC(C)C`, for which the compound was classed as inactive in assay [1] and in assay [5].
For the compound `O=C(O)c1cccc(Oc2ccccc2)c1`, the concentration at half-maximal activity (AC50) in assay [1] was 65.2 µM (active). The call in assay [5] was inactive.
Taken in the same sequence, the figures for `CC(C)=CCC/C(C)=C/CO` were 15.4 µM (active) and “inactive”.
Turning to `COc1ccc(-n2nc(C(F)F)cc2-c2ccc(S(C)=O)cc2)cc1` (stereo not drawn), the figures for the AC50 in assay [1] and in assay [5] were 88.9 µM (active) and 151 µM (active), respectively. In assay [19], the call was inactive.
Consider `CCOC(=O)CC(CC(=O)OCC)(OC(C)=O)C(=O)OCC`, for which the result in assay [1] and in assay [5] was inactive.
On to `Cc1[nH]cnc1C[C@H]1CCc2c(C)c3ccccc3n2C1=O`, for which the AC50 in [1] is 13.8 µM (active). Moreover, the call in [5] and in [14] was inactive.
For `CC1(C)C(=O)N(Br)C(=O)N1Br`, the compound was called inactive in assay [1] and in assay [5].
Consider `O=c1n(CC2CO2)c(=O)n(CC2CO2)c(=O)n1CC1CO1` (stereo not drawn), for which the AC50 in assay [2] was 0.49 µM (active); in [3], 0.166 µM (active); in assay [4], 0.295 µM (active). In addition, the compound was called inactive in assay [5] and in assay [14].
With `CC(C)CC(C)(O)C#CC(C)(O)CC(C)C` (stereo not drawn), the AC50 in assay [2] is 75 µM (active); in assay [3], 60.1 µM (active); in assay [4], 63.2 µM (active). In addition, the result in assay [19] and in assay [5] was inactive.
In the case of `CCCCCCc1ccc(O)cc1O`, the AC50 was 14.9 µM (active) in assay [1] and 43.8 µM (active) in assay [5]. Also, the outcome in [14] was inactive.
Consider `COC(=O)c1c(Cl)c(Cl)c(C(=O)OC)c(Cl)c1Cl`, for which the result in assay [19] and in assay [5] was inactive.
For the compound `CC(C)=CCCC(C)=CC=O`, the concentration at half-maximal activity (AC50) in assay [2] is 0.0217 µM (active). Moreover, the result in assay [3], in [5] and in [14] was inactive.
Turning to `CCOC(=O)c1ccc(C2CCC(NC[C@H](O)COc3ccc(O)c(NS(C)(=O)=O)c3)CC2)cc1` (stereo partly drawn), the result in [2], in [19], in assay [5] and in assay [14] was inactive. In addition, the AC50 in assay [3] is 1.37 µM (active); in assay [4], 1.42 µM (active).
For `CCN(C(=O)c1cc(C)cc(OC[C@H](C)Nc2ccncc2)c1)C(C)C`, the outcome in assay [2] and in assay [5] was inactive. Further, the AC50 in assay [3] and in assay [4] was 7 µM (active) throughout.
